# Measured values published in PubChem BioAssay.
# Experiments:
# [1] = system: Human papillomavirus type 1a protein E7 (residues 44-93); assay: small molecules binding HPV E7 44-93 – biochemical, small-molecule microarray, residues 44-93, 635 nm fluorescence, primary screen (AID 1108); details: fluorescence 635 nm, higher = more signal;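 note: E7 fragment applied at 1 µg/mL in TBST for 1 h at 4 C; score combines spot fluorescence with its signal to noise ratio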
# [2] = hepatitis C replication reporter changes, two-sided – Huh7 cells, luciferase reporter, HCV replication inhibitor project, primary screen (AID 1109); details: Huh7 HCV replicon luciferase reporter, 48 h; higher = more signal;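 note: huh7 hepatoma cells harbouring a luciferase neomycin HCV replicon reporter; luciferase luminescence as measure of HCV replicon replication; test concentration not given here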
# [3] = target: Left-right determination factor 2 (Homo sapiens) (UniProt O00292); assay: small molecules binding LEFTY2 protein – biochemical, small-molecule microarray, 635 nm fluorescence scan, primary screen (AID 1110); details: higher = more signal
# [4] = target: Calmodulin-1 (Homo sapiens) (UniProt P0DP23); assay: small molecules binding calmodulin-1 with EGTA – biochemical, small-molecule microarray, Cy5-labelled CALM1, profiling panel (AID 1111); details: Cy5-CALM1 binding fluorescence, higher = more signal;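 note: labelled calmodulin applied in Tris saline Tween buffer holding calcium plus EGTA and DTT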
# [5] = target: Calmodulin-1 (Homo sapiens) (UniProt P0DP23); assay: small molecules binding Ca-loaded calmodulin-1 – biochemical, small-molecule microarray, Cy5-labelled CALM1, plus calcium, artefact control for SMM control-protein annotation, profiling panel (AID 1112); details: Cy5-CALM1 binding fluorescence, higher = more signal;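 note: score merges spot fluorescence with signal to noise from triplicate slides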
# [6] = probe aWnt5a binding to arrayed compounds – biochemical, biotinylated probe, 635/667 nm fluorescence, primary screen (AID 1113); details: small-molecule microarray, higher = more signal;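 note: score merges 667 nm fluorescence intensity with signal-to-noise per printed feature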
# [7] = probe aShh binding to arrayed compounds – biochemical, biotinylated probe, 635/667 nm fluorescence, primary screen (AID 1114); details: small-molecule microarray, higher = more signal;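 note: probe is biotin-labelled aShh protein from a stem cell growth factor screen; measures binding of labelled protein to compounds printed on the slide; score merges feature fluorescence at 667 nm with signal-to-noise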
# [8] = probe aNog binding to arrayed compounds – biochemical, biotinylated probe, 635/667 nm fluorescence, primary screen (AID 1115); details: small-molecule microarray, higher = more signal;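 note: probe is biotinylated aNog protein used at 0.15 µg/mL for 1 h at 4 C; z-score combines 667 nm fluorescence of each spot with its signal to noise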
# [9] = target: Torsin-1A-interacting protein 1 (Homo sapiens) (UniProt Q5JTV8); assay: compound microarray binding of lysate hLAP1 – cell lysate, small-molecule microarray, COS7 lysate, 635/667 nm fluorescence, primary screen (AID 1116); details: 635 nm fluorescence, higher = more signal
# [10] = target: Alpha-bungarotoxin (Bungarus multicinctus) (UniProt P60615); assay: compounds binding labelled alpha-BTX control protein – biochemical, small-molecule microarray, Alexa647 label, 635/667 nm fluorescence, artefact control for SMM control protein annotation, profiling panel (AID 1117); details: alpha-BTX-A647 binding fluorescence, higher = more signal
# Chain of Alpha-bungarotoxin (Bungarus multicinctus) (P60615 whole entry, looked up): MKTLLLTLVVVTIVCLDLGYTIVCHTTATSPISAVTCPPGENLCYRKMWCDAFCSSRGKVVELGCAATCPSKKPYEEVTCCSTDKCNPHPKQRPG
# Chain of Left-right determination factor 2 (Homo sapiens) (O00292 whole entry, looked up): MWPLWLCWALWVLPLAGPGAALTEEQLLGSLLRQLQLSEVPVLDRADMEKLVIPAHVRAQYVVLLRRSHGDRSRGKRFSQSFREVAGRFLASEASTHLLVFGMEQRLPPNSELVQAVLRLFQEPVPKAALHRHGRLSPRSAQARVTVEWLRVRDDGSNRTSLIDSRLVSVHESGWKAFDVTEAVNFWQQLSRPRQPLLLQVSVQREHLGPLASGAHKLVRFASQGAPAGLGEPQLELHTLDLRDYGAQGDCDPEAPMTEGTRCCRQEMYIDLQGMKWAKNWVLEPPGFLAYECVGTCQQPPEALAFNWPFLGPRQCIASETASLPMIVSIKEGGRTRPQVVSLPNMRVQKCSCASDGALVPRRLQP
# Chain of Torsin-1A-interacting protein 1 (Homo sapiens) (Q5JTV8 whole entry, looked up): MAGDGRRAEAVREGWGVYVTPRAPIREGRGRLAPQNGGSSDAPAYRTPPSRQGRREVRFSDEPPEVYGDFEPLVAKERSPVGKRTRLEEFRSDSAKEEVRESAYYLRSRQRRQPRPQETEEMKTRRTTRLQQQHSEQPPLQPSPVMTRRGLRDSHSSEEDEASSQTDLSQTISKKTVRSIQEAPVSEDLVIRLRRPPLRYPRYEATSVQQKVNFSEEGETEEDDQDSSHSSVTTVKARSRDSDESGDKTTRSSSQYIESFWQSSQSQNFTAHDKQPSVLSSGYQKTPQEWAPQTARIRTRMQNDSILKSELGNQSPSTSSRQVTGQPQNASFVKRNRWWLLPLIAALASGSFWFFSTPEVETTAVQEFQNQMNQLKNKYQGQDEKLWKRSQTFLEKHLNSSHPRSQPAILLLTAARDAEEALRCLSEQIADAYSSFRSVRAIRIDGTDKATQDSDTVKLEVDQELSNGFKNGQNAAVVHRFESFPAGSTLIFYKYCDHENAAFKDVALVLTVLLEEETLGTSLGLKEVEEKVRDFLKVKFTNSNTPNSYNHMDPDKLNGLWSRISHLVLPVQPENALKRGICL
Structure (SMILES),composite z-score [1],z-score [2],composite z-score [3],composite z-score [4],composite z-score [5],composite z-score [6],composite z-score [7],composite z-score [8],composite z-score [9],composite z-score [10]
CN(C)C(=O)[C@]1(Cc2ccccc2)N=C(c2ccc(OCCCO)cc2)O[C@@H]1c1ccccc1CN=[N+]=[N-],1.41,-2.79,-0.273,1.09,0.781,0.027,0.116,-0.294,1.62,1.15
CC1CC/C=C\[C@H]2OC34C=CCN(C(C)(C)C)C(=O)[C@H]3N(CCCO)C(=O)[C@@H]4C2C(=O)O1 (stereo not given in full),-0.0793,-0.751,-0.19,-0.128,0.588,-0.105,0.0278,0.0215,1.42,-1.18
CC(C)C(CO)N1C(=O)[C@@H]2C3C(=O)OCCC/C=C\[C@H]3OC23C=CCN(Cc2ccccc2)C(=O)[C@@H]13 (stereo not given in full),-1.78,0.537,-1.05,-0.969,0.574,-0.0643,0.254,-0.103,1.14,-1.68
O=C(NCC(O)CO)C1N=C(c2ccc(OCCCO)cc2)N(c2ccccc2)O1 (stereo not given),1.08,-0.95,0.48,0.0138,-0.332,-0.103,-0.232,-0.243,1.35,0.282
C=CCC(OC(C)=O)[C@@H]1[C@@H](N(Cc2cccc3ccccc23)C(=O)Cc2ccc(OC)cc2)c2cc(OCCCO)ccc2N1C(=O)Cc1ccc2ccccc2c1 (stereo not given in full),0.415,0.24,-0.102,0.0895,0.316,-0.216,-0.138,-0.308,-0.0234,0.14
COC(=O)C(CC#Cc1ccc2c(c1)[C@]1(C(=O)N2)[C@H](C(=O)N2CCc3cc(OC)c(OC)cc3C2)[C@H]2C(=O)O[C@H](c3ccccc3)[C@H](c3ccccc3)N2[C@@H]1c1ccccc1OCCO)C(=O)OC,-0.099,-2.09,0.815,1.02,-0.509,-0.0161,-0.0289,0.682,1.59,2.65
COc1ccc([Si](C)(C)[C@@H]2[C@@H](CC(=O)N3Cc4ccccc4C[C@H]3CO)O[C@]3(C(=O)N(Cc4cccc(N5CCOC5=O)c4)c4ccccc43)[C@H]2C)cc1,1.02,-3.46,0.736,-0.695,-0.611,-0.0684,-0.0243,-0.397,0.0192,0.258
C=C(CCCC)/C(=C/C[C@H](OC(C)=O)c1cccc(OCCO)c1)c1cnc2ccccc2c1,-0.114,-2.3,-0.234,-0.437,-0.896,-0.0684,0.0723,0.0664,0.558,0.387
COc1ccc([Si](C)(C)[C@@H]2[C@@H](CC(=O)N3CCC[C@H]3CO)O[C@]3(C(=O)N(Cc4ccc(N5CCOC5=O)cc4)c4ccccc43)[C@H]2C)cc1,1.06,-1.58,0.327,1.08,0.461,-0.175,0.0121,-0.402,1.1,0.931
CCCCCC1=C2CNC(Cc3ccccc3)(C(=O)OC)C=C2C(C)C1=O (stereo not given),0.719,-1.85,-1.75,1.54,1.46,-0.0643,0.45,1.7,1.64,0.175
COC(=O)[C@@]1(Cc2ccc(F)cc2)[C@H]2c3cc(C(=O)N4CCCC4)n(Cc4cc(F)cc5c4OCOC5)c3C[C@H]2CN1C(=O)c1ccccc1,-0.0014,-2.1,-0.285,1.37,1.05,0.179,0.184,-0.694,-0.415,0.92
CN1C(=O)C2C(C1=O)C1C=C(c3ccc(CO)cc3)C2C(C2CC2)N1C (stereo not given),0.208,0.203,0.0075,0.0024,0.103,-0.0664,-0.138,-0.0606,0.149,0.219
COCCOC(=O)N1C(=O)[C@@]2(c3cc(C#Cc4ccc(OC)cc4)ccc31)[C@H](c1ccc(OCCO)cc1)N1[C@H](c3ccccc3)[C@H](c3ccccc3)OC(=O)[C@H]1[C@@H]2C(=O)NC[C@H](O)c1ccccc1,1.12,-1.69,1.25,1.15,0.842,0.0078,-0.273,0.338,0.851,1.4
CCCN1C(=O)[C@@]2(c3ccc([N+](=O)[O-])cc3)CC(=O)N(CC34CC5CC(CC(C5)C3)C4)[C@@H]2c2ccc(CO)cc21,0.0595,-0.767,-0.242,-0.0921,-0.647,-0.0203,-0.0519,-0.873,-0.38,-0.0061
CC(C)N1C(=O)c2ccccc2[C@@H](C(=O)NCC(F)(F)F)[C@@H]1c1ccc(CO)cc1,0.124,0.568,0.0101,-0.257,-0.224,-0.0334,-0.0626,0.128,0.287,-0.143
O=C1C2C=CC(C(O)c3c(F)cccc3Cl)N(Nc3ccc([N+](=O)[O-])cc3)C2C(=O)N1c1ccccc1 (stereo not given),1.41,0.128,0.563,2.16,0.132,-0.0222,0.23,0.803,1.6,0.676
O=C1O[C@@H](c2ccccc2)[C@@H](c2ccccc2)N2[C@@H](c3ccc(OCCO)cc3)[C@]3(C(=O)Nc4ccc(C#CCCO)cc43)[C@@H](C(=O)O)[C@H]12,1.08,-0.22,0.687,2.03,0.408,0.663,0.582,2.45,1.99,1.95
C=C(C)[C@@H]1CC=C(C(O)C2C=CC3C(=O)N(C)C(=O)C3N2Nc2ccc([N+](=O)[O-])cc2[N+](=O)[O-])CC1 (stereo not given in full),1.45,-0.44,0.265,0.79,0.441,0.101,0.302,1.46,0.958,1.95
